Experimental data taken from PubChem BioAssay.
Measured potencies and affinities stand elsewhere. Records with an inconclusive call do not appear. Activity calls are given as the source filed them.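 Rule for the calls, unless noted: active = signal drop whose fitted half-maximal concentration is at most twice the top valid dose, in every test run; inconclusive = mixed calls across runs, poor fit, or flat 30 to 70% inhibition; inactive = wrong direction, flat within 30%, or potency beyond limit.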

experiment: RMG-1 ovarian cancer cell viability loss – cherry-pick, dose response (AID 687029); details: RMG-1 viability, CellTiterGlo ATP luminescence, 96 h; series mostly up to 35 µM;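 note: cells exposed to compound for 96 hours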

**Q.** For `N#Cc1nccnc1S(=O)(=O)c1cccs1`, which outcome is on record?
**A.** inactive

**Q.** For `COc1ccc(NC(=O)N2CCCCN3[C@@H](CO)[C@@H](c4ccc(C#Cc5ccccc5)cc4)[C@@H]3C2)cc1`, which outcome is on record?
**A.** inactive

**Q.** With `CCOc1ccc(C(=O)O/N=C(\N)c2ccccn2)cc1` as the molecule, how does the outcome read?
**A.** inactive

**Q.** With `Nc1nc(N)c2c(ccc3c2ccn3Cc2cccc([N+](=O)[O-])c2)n1` as the molecule, how does the outcome read?
**A.** inactive

**Q.** With `NC1=C(Br)C(=O)c2ncccc2C1=O` as the molecule, how does the outcome read?
**A.** inactive

**Q.** Which outcome does the source give for `CCS(=O)(=O)c1ccc(N=Nc2ccc(O)c3ncccc23)c(OC)c1` here?
**A.** inactive

**Q.** Which outcome does the source give for `O=C(NC1=C(NC2CCS(=O)(=O)C2)C(=O)c2ccccc2C1=O)c1ccccc1` (configuration not stated) here?
**A.** inactive

**Q.** With `CN(C[C@H]1N[C@@H](CO)[C@@H]1c1ccc(C2=CCCC2)cc1)C(=O)c1cccc(F)c1` as the molecule, how does the outcome read?
**A.** inactive

**Q.** With `O=C(CCl)N(c1ccccc1)C1CCCCC1` as the molecule, how does the outcome read?
**A.** inactive

**Q.** With `CC(=O)/C=C/n1c(=S)oc2ccccc21` as the molecule, how does the outcome read?
**A.** inactive

**Q.** For `Cc1ccc(Cn2ccsc2=NC(=O)CCl)cc1`, which outcome is on record?
**A.** inactive

**Q.** With `CCN1CCN(Cc2ccc(NC(=O)c3ccc(C)c(NC(=O)c4c[nH]c5cc(C(F)(F)F)ccc5c4=O)c3)cc2C(F)(F)F)CC1` as the molecule, how does the outcome read?
**A.** inactive

**Q.** With `O=c1c(Br)c(Br)cnn1-c1ccccc1` as the molecule, how does the outcome read?
**A.** inactive

**Q.** Which outcome does the source give for `CCN(CC)S(=O)(=O)c1cc([N+](=O)[O-])ccc1NNC(=O)Nc1ccc(Cl)c(Cl)c1` here?
**A.** inactive

**Q.** Which outcome does the source give for `OCC1OC(n2cnc3c(NCc4ccccc4O)ncnc32)C(O)C1O` (configuration not stated) here?
**A.** inactive

**Q.** Which outcome does the source give for `NC(N)=NN=C(c1ccc(F)cc1)c1ccc(C(F)(F)F)cc1` here?
**A.** inactive

**Q.** With `Nc1nc(=S)c2ncn([C@@H]3O[C@H](CO)[C@@H](O)[C@H]3O)c2[nH]1` as the molecule, how does the outcome read?
**A.** inactive

**Q.** Which outcome does the source give for `CC[C@@H](C)[C@H](CNC)NC[C@@H](Cc1cccc2ccccc12)NCCc1cccc(C(F)(F)F)c1` here?
**A.** inactive

**Q.** Which outcome does the source give for `COC1=CC(=O)c2c(ccc3ncnc(N)c23)C1=O` here?
**A.** inactive

**Q.** For `CCCCCCN(C(=O)CCl)c1ccccc1`, which outcome is on record?
**A.** inactive

**Q.** Which outcome does the source give for `COc1ccc(N(C(=O)CCl)C(C(=O)NCCc2ccccc2)c2cccs2)cc1` (configuration not stated) here?
**A.** inactive

**Q.** Which outcome does the source give for `CCC1CCCCN1S(=O)(=O)c1ccc(NC(=O)c2nc(S(C)(=O)=O)ncc2Cl)cc1` (configuration not stated) here?
**A.** inactive

**Q.** For `CC(C)(C)OC(=O)NCCCC[C@H](NC(=O)c1[nH]cnc1C(=O)Nc1ccc(CNC(=O)OC(C)(C)C)cc1)C(=O)OC(C)(C)C`, which outcome is on record?
**A.** inactive

**Q.** For `CCCCCN=C(N)N/N=C/c1c[nH]c2ccc(OC)cc12`, which outcome is on record?
**A.** inactive

**Q.** Which outcome does the source give for `COc1ccc(/C=c2/sc3n(c2=O)C(c2ccccc2OC)C2=C(N=3)c3ccccc3CC2)cc1O` (configuration not stated) here?
**A.** inactive

**Q.** Which outcome does the source give for `Cc1nn(-c2ccccc2)c(Cl)c1CN(C(=O)CCl)c1cccc2ccccc12` here?
**A.** inactive

**Q.** With `Cc1ccc(Cl)cc1NC1=C/C(=N\S(=O)(=O)c2cccs2)c2ccccc2C1=O` as the molecule, how does the outcome read?
**A.** inactive

**Q.** With `Clc1ccc(Cn2ncc3c(N4CCN(c5ccccc5)CC4)ncnc32)cc1` as the molecule, how does the outcome read?
**A.** inactive

**Q.** For `Cc1nc(-c2ccc(NC(=O)c3ccco3)cc2)cs1`, which outcome is on record?
**A.** inactive

**Q.** For `O=C1C(=O)c2cccnc2-c2ncccc21`, which outcome is on record?
**A.** inactive

**Q.** For `COc1ccc(OCc2cccc(C(=O)Nn3cc([N+](=O)[O-])cn3)c2)cc1`, which outcome is on record?
**A.** inactive

**Q.** With `C=CCn1c(C)cc(C2=NNC(=NCC)SC2)c1C` as the molecule, how does the outcome read?
**A.** inactive

**Q.** For `O=C(Nc1ccc([N+](=O)[O-])cc1)C(=O)Nc1cccc(C(=O)O)c1`, which outcome is on record?
**A.** inactive

**Q.** Which outcome does the source give for `C=C1C(=O)C23C(O)C1CCC2C12CCCC(C)(COC(C)=O)C1C(O)C3(O)OC2` (configuration not stated) here?
**A.** inactive

**Q.** With `COC(=O)C1C=CC(OC2OC(COC(C)=O)C(OC(C)=O)C(OC(C)=O)C2OC(C)=O)n2c(=O)n(-c3ccccc3)c(=O)n21` (configuration not stated) as the molecule, how does the outcome read?
**A.** inactive

**Q.** With `C(=NNc1ccc2ccccc2n1)c1ccccn1` as the molecule, how does the outcome read?
**A.** inactive

**Q.** For `O=C(CCCCCCC(=O)Nc1ccccc1)NO`, which outcome is on record?
**A.** inactive

**Q.** Which outcome does the source give for `C[C@@H]1CN([C@@H](C)CO)C(=O)Cc2cc(NS(=O)(=O)c3ccccc3)ccc2O[C@H]1CN(C)Cc1ccc(Cl)c(Cl)c1` here?
**A.** inactive

**Q.** With `COc1ccc(-c2cc(CNc3nc(NC(C)C)nc4cc(-c5ccccc5)sc34)on2)cc1` as the molecule, how does the outcome read?
**A.** inactive

experiment: IOSE-T80 viability loss, PAX8-independent line – cell-based, cherry-pick, selectivity assay for PAX8 inhibitor project, dose response (AID 687032;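 active = fitted half-maximal concentration for viability loss no higher than twice the top valid dose, in every repeat run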;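 note: cells exposed to compound for 96 h before reading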); details: CellTiterGlo ATP luminescence, 96 h; series mostly up to 35 µM

**Q.** With `O=c1c(Br)c(Br)cnn1-c1ccccc1` as the molecule, how does the outcome read?
**A.** inactive

**Q.** With `CCN(CC)S(=O)(=O)c1cc([N+](=O)[O-])ccc1NNC(=O)Nc1ccc(Cl)c(Cl)c1` as the molecule, how does the outcome read?
**A.** inactive

**Q.** For `CC[C@@H](C)[C@H](CNC)NC[C@@H](Cc1cccc2ccccc12)NCCc1cccc(C(F)(F)F)c1`, which outcome is on record?
**A.** inactive
